Several values for one entry are separate records, joined by “and”; a condition that tells them apart may be missing. Identical values can stand only once. About 83,000 compounds went through this panel and 20% of them were active in at least one assay; those are over-represented in the sample as a whole.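 Treatment: one concentration, 48 hours, 96-well format. Scoring: percent growth, with anything below 10 considered active.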 Activity calls are given as the source filed them.
Test system: LOX IMVI melanoma
Assay: NCI-60 one-dose screen, 48 h (100 = growth as untreated, 0 = no growth, -100 = all killed)
Settings: 10 µM
Protocol: Growth inhibition of the LOX IMVI human tumor cell line is measured as a screen for anti-cancer activity. Cells are grown in 96 well plates and exposed to the test compound for 48 hours. Compounds are tested at a single concentration, which is 10^-5 M for most compounds. The reported endpoint is percent growth (GI% or GIPRCNT), where numbers from 0 - 100% represent growth inhibition, and numbers from -100% - 0 represent cell death. For example, a value of 40 represents 60% growth inhibition. A value of 0 means no net growth occurred over the course of the experiment. A value of -40 indicates 40% of cells at the beginning of the experiment died by the end of the experiment. A value of -100 means all cells are dead at the end of the experiment.
NCI-60 Human Tumor Cell Lines Screen was performed using the standard one-dose NCI protocol, which is described in more detail at https://dtp.cancer.gov/discovery_development/nci-60/default.htm.
Compounds with GIPRCNT values below 10 were considered active. Activity score was based on GIPRCNT using the following formula: […]
Score is 0 for GIPRCNT values of 100 or above, 50 for GIPRCNT values of 0, and 100 for GIPRCNT values of -100.

Row | Structure (SMILES) | growth
1 | CC(=O)/C=C/c1ccc(N(CCO)Cc2ccc(C(C)(C)C)cc2)cc1 | 62.4% (inactive)
2 | CC(=O)/C=C/c1ccc(OCc2ccc(C(C)(C)C)cc2)cc1 | 62.3% (inactive)

Same assay, conditions: 10 µM unless noted

Row | Structure (SMILES) | growth
3 | C=C1C(=O)O[C@H]2[C@H]1CC/C(CNS(=O)(=O)c1ccc3ccccc3c1)=C\CC[C@@]1(C)O[C@@H]21 | -84.8% (active)
4 | Fc1ccc(NC(c2ccc(F)cc2)C2CCN(CCCCc3ccccc3)CC2)cc1 (stereo not given) | 11.3% (inactive)
5 | CC(=O)N1N=C(c2ccc(Nc3nc(Nc4ccc(F)cc4)nc(Nc4ccc(Cl)cc4)n3)cc2)CC1c1ccc(N(C)C)cc1 (stereo not given) | 63.1% (inactive)
6 | COc1ccccc1/C=C1\COc2ccc(O)c(O)c2C1=O | -30.1% (active)
7 | OCc1cc(CN2CCCCC2)c(O)c2ncccc12 | 37.3% (inactive)
8 | CN1CCN(Cc2ccc(NC(=O)c3nc4ccc5[nH]ncc5c4c4c3CCCC4)cc2C(F)(F)F)CC1 | -94.9% (active)
9 | O=C1/C(=C/c2ccc(F)c(F)c2)CN(C(=O)C(Cl)Cl)C/C1=C\c1ccc(F)c(F)c1 | -90.1% (active)
10 | CCCN1C(=O)/C(=c2\sc3n(c2=O)NC2C(N=3)N(CC)C(=O)N2CC)c2ccccc21 (stereo not given) | 38.8% (inactive)
11 | COc1cc2c(cc1OCCCOC1=C=C=C(c3ccc4c(c3)c3cc(-c5ccc(OCCCOc6cc7c(cc6OC)C(=O)N6CCC[C@H]6C=N7)cc5)ccc3n4S(=O)(=O)c3ccc(C)cc3)C=C1)N=C[C@@H]1CCCN1C2=O | -14.5% (active)
12 | CC(C)(C)CC(N)=O | 98.1% (inactive)
13 | OB(O)c1ccsc1-c1nc2ccc3[nH]ncc3c2c2c1CCCC2 | 41.1% (inactive)
14 | CCOC(=O)CCCn1c(-c2ccccc2)cc(-c2ccccc2)c(C#N)c1=O | 84.7% (inactive)
15 | COc1cc(NC2CCCCC2O)c2nc(-c3ccc(Cl)cc3)ccc2c1 (stereo not given) | 41.4% (inactive) and 77% (inactive)
16 | OCCN1CCN(c2cc(-c3cccc(OC(F)(F)F)c3)nc3ccc(N4CCCC4)cc23)CC1 | 9.02% (active)
17 | CCCCCCCCn1ccc2cc(NC(=O)CN3CCN(c4nc(C)cc(N5CCCCC5)n4)CC3)ccc21 | 103% (inactive)
18 | O=C(Nc1ccccc1C(=O)N/N=C(\c1ccccc1)c1ccccn1)c1ccccc1 | 14.5% (inactive)
19 | COc1cc(CNC(=O)CCCC/C=C/C(C)C)ccc1OCc1cn(-c2ccc([N+](=O)[O-])cc2)nn1 | 89.5% (inactive)
20 | COc1ccc(/C=N/NC(=O)CN2CCN(c3cc4c(cc3F)c(=O)c(C(=O)O)cn4C3CC3)CC2)cc1O | 97.9% (inactive)

Row | Structure (SMILES) | growth
21 | Cc1ccc2nc3ccccc3c(NCc3ccc(Cl)cc3)c2c1 | -57.1% (active)
22 | COC(=O)/C=C1/SC(=Nc2ccc([N+](=O)[O-])cc2)N(CCc2c[nH]c3ccccc23)C1=O | -9.3% (active)
23 | Cn1cc(C2=C(c3cccc4ccccc34)C(=O)NC2=O)c2cc(Br)ccc21 | 89.8% (inactive)
24 | COc1ccc(-c2nc(Cl)c3c(C)nn(-c4ccc(F)cc4)c3n2)cc1 | 101% (inactive)
25 | COC1/C=C/OC2(C)Oc3c(C)c(O)c4c(O)c(c(C=NOC(c5ccccc5)c5ccccc5)c(O)c4c3C2=O)NC(=O)/C(C)=C/C=C/C(C)C(O)C(C)C(O)C(C)C(OC(C)=O)C1C (stereo not given) | 0.468% (active)
26 | C=C1C(=O)O[C@@H]2[C@H]3[C@H](COC(C)=O)[C@@H](OC(C)=O)C[C@H]3C(=C)[C@@H](O)C[C@@H]12 | 93% (inactive)
27 | COC(=O)N/N=C/c1c[n+]([O-])c2ccccc2[n+]1[O-] | 97.7% (inactive)
28 | COc1ccc(C/C(C)=C(/c2ccc(OCCN3CCCCCC3)cc2)c2ccc(OC(=O)c3ccccc3)cc2)cc1 | 90.7% (inactive)
29 | O=Nc1ccc(NO)c2ccccc12 | 102% (inactive) and 17.4% (inactive)
30 | CONC1=Nc2cc(NC(N)=NCc3ccccc3)c(N(C)C3CCCCC3)cc2OC1 | 50.2% (inactive)
31 | CCOC(=O)C1=C(C)NC(=O)NC1c1c(Cl)n(-c2ccccc2)c2ccccc12 (stereo not given) | 89.3% (inactive)
32 | O=S(=O)(O)c1ccc(N=Nc2ccc(N=Nc3cccc4ccccc34)c(S(=O)(=O)O)c2)cc1 | 94.1% (inactive)
33 | O=C(CCN1CCOCC1)Nc1cccc(-n2cc(-c3ccncc3)c(-c3ccc(Cl)c(O)c3)n2)c1 | 23.1% (inactive)
34 | CCOC(=O)N(O)c1ccc(/C=C/c2ccccc2)cc1 | 60.2% (inactive) and 58.5% (inactive)
35 | C/C=C(\C)C(=O)N[C@H]1CC[C@]2(C)C3CC[C@@]4(C)C(CC[C@@H]4C(C)N(C)C)C3CCC2[C@H]1OC(C)=O (stereo not given in full) | -78.8% (active)
36 | CON1CCC[C@]2(C)[C@H]3CC[C@@H]4[C@H]5[C@@H](O)C(C)(C)CC[C@]5(CO)CC[C@@]4(C)[C@]3(C)CC[C@H]2C1(C)C | 87.7% (inactive)
37 | O=C1CCc2c(sc3[nH]c(=S)n(Cc4ccc(Cl)cc4)c(=O)c23)C1 | 2.41% (active)
38 | COc1ccc(-c2cc(=O)c3c(O)cc(O)cc3o2)cc1 | 82.8% (inactive) and 91.6% (inactive)

Same assay, conditions: 100 µM

Row | Structure (SMILES) | growth
39 | CC(=O)/C=C/c1ccc(N(CCO)Cc2ccc(C(C)(C)C)cc2)cc1 | -100% (active)
40 | CC(=O)/C=C/c1ccc(OCc2ccc(C(C)(C)C)cc2)cc1 | 32% (inactive)
